In PubChem BioAssay AID1159580 (chemical genetic matrix, 2015):
Where “and” joins values, the source holds several entries; their conditions need not be identical. Equal values may be shown once. In all, about 5,500 compounds went through this assay and about 2,000 (36%) were called active. Not shown: some 18% with an inconclusive outcome. No stated cut-off is given here; in the data, active means normalized growth mostly below about 0.91 (no sharp cut-off); inconclusive means no clear call, values can overlap the other calls; inactive means mostly above about 0.92. The list shows a part of the results.

Assay: chemical genetic growth profiling, strain panel (AID 1159580);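 further: tested at 20 µM; growth read once vehicle control cultures reached saturation at 30 °C; 1 = growth at the plate median or of vehicle wells; lower values mean less growth of the strain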
Conditions: S. cerevisiae deletion strains, growth OD

Measured: normalized growth

COc1ccc(-c2cc(=O)c3cc(OC)ccc3o2)cc1
active: locus YAL030W, strain snc1, hits give low values 0.928 | locus YBR009C, strain hhf1, hits give low values 0.902 | locus YCL011C, strain gbp2, hits give low values 0.887 | locus YDR392W, strain spt3, hits give low values 0.571 | locus YEL037C, strain rad23, hits give low values 0.921 | locus YER155C, strain BEM2 (second series), hits give low values 0.771 | locus YGL253W, strain hxk2, hits give low values 0.894 | locus YHR142W, strain chs7, hits give low values 0.84 | locus YJL164C, strain tpk1, hits give low values 0.912 | locus YLL026W, hits give low values 0.926 | locus YLR320W, strain mms22, hits give low values 0.869 | locus YNL071W, strain lat1, hits give low values 0.831 | locus YOR270C, strain vph1, hits give low values 0.676 | locus YOR290C, strain snf2, hits give low values 0.849
inactive: locus YAL013W, strain DEP1, hits give low values 0.982 | locus YAL021C, strain ccr4, hits give low values 0.964 | locus YAL026C, strain drs2, hits give low values 0.922 | locus YBL061C, strain skt5, hits give low values 0.937 | locus YBR021W, strain FUR4, hits give low values 0.908 | locus YBR023C, strain chs3, hits give low values 0.916 | locus YBR171W, strain sec66, hits give low values 0.95 | locus YBR229C, strain ROT2, hits give low values 0.999 | locus YBR231C, strain swc5, hits give low values 0.939 | locus YBR279W, strain paf1, hits give low values 0.944 | locus YCL016C, strain dcc1, hits give low values 0.944 | locus YCL029C, strain bik1, hits give low values 0.987 | locus YCL061C, strain MRC1, hits give low values 0.96 | locus YCL069W, strain vba3, hits give low values 0.945 | locus YCR088W, strain abp1, hits give low values 0.94 | locus YDL005C, strain med2, hits give low values 0.949 | locus YDL035C, strain GPR1, hits give low values 0.977 | locus YDL040C, strain nat1, hits give low values 0.95 | locus YDL074C, strain BRE1, hits give low values 0.918 | locus YDL101C, strain DUN1, hits give low values 0.983 | locus YDL134C, strain PPH21, hits give low values 1.04 | locus YDL185W, strain tfp1, hits give low values 0.946 | locus YDL192W, strain arf1, hits give low values 0.978 | locus YDR001C, strain nth1, hits give low values 0.942 | locus YDR069C, strain doa4, hits give low values 0.948 | locus YDR101C, strain arx1, hits give low values 0.946 | locus YDR137W, strain rgp1, hits give low values 0.883 | locus YDR150W, strain NUM1, hits give low values 0.983 | locus YDR159W, strain sac3, hits give low values 0.925 | locus YDR162C, strain NBP2, hits give low values 1.01 | locus YDR195W, strain ref2 1.04 | locus YDR297W, strain sur2, hits give low values 0.955 | locus YDR318W, strain mcm21, hits give low values 1.02 | locus YDR334W, strain swr1, hits give low values 0.931 | locus YDR335W, strain msn5, hits give low values 0.962 | locus YDR388W, hits give low values 1 | locus YDR502C, strain sam2, hits give low values 0.968 | locus YEL003W, strain gim4, hits give low values 0.956 | locus YEL061C, strain CIN8 (second series), hits give low values 0.93 | locus YEL061C, strain CIN8, hits give low values 1.01 | locus YER015W, strain faa2, hits give low values 0.969 | locus YER016W, strain bim1, hits give low values 0.954 | locus YER110C, hits give low values 0.974 | locus YER111C, strain swi4, hits give low values 0.943 | locus YER155C, strain BEM2, hits give low values 0.985 | locus YER167W, strain BCK2, hits give low values 0.997 | locus YFR010W, strain ubp6, hits give low values 0.906 | locus YGL078C, strain dbp3, hits give low values 0.995 | locus YGL086W, strain mad1, hits give low values 0.938 | locus YGL167C, strain pmr1, hits give low values 0.924 | locus YGL173C, strain kem1, hits give low values 0.947 | locus YGL227W, strain vid30, hits give low values 0.947 | locus YGL240W, strain doc1, hits give low values 0.892 | locus YGL248W, strain PDE1, hits give low values 1.01 | locus YGR078C, strain PAC10, hits give low values 0.988 | locus YGR135W, strain pre9, hits give low values 1.01 | locus YGR229C, strain SMI1, hits give low values 0.961 | locus YGR252W, strain gcn5, hits give low values 1.04 | locus YHR013C, strain ard1, hits give low values 0.972 | locus YHR027C, strain rpn1, hits give low values 0.949 | locus YHR030C, strain SLT2, hits give low values 0.998 and 0.956 | locus YHR079C, strain IRE1 (second series), hits give low values 0.997 | locus YHR079C, strain IRE1, hits give low values 0.928 | locus YHR094C, strain hxt1, hits give low values 1.01 | locus YHR129C, strain ARP1, hits give low values 0.985 | locus YHR200W, strain rpn10, hits give low values 0.985 | locus YIL066C, strain RNR3, hits give low values 0.999 | locus YIL073C, strain SPO22, hits give low values 0.973 | locus YIL125W, strain kgd1, hits give low values 0.99 | locus YIR030C, strain dcg1, hits give low values 1.01 | locus YJL092W, strain hpr5, hits give low values 0.948 | locus YJL095W, strain BCK1 (second series), hits give low values 0.95 | locus YJL095W, strain BCK1, hits give low values 0.96 and 0.964 | locus YJL115W, strain asf1, hits give low values 0.936 | locus YJL129C, strain trk1, hits give low values 0.937 | locus YJL134W, strain LCB3, hits give low values 0.996 | locus YJL154C, strain vps35, hits give low values 0.942 | locus YJL166W, strain qcr8, hits give low values 0.913 | locus YJL168C, strain set2, hits give low values 1 | locus YJL187C, strain SWE1 (second series), hits give low values 0.972 | locus YJL187C, strain SWE1, hits give low values 0.948 | locus YJR043C, strain POL32, hits give low values 0.966 | locus YJR066W, strain TOR1, hits give low values 0.893 | locus YKL009W, strain mrt4, hits give low values 0.925 | locus YKL068W, hits give low values 1 | locus YKL085W, strain MDH1 (second series), hits give low values 0.997 | locus YKL085W, strain MDH1, hits give low values 0.997 | locus YKL160W, strain elf1, hits give low values 0.939 | locus YKL190W, strain CNB1, hits give low values 1 | locus YKR001C, strain vps1, hits give low values 0.93 | locus YKR026C, strain gcn3, hits give low values 0.942 | locus YKR091W, strain srl3, hits give low values 0.96 | locus YLL001W, strain dnm1, hits give low values 0.931 | locus YLL041C, strain sdh2, hits give low values 0.96 | locus YLR027C, strain aat2, hits give low values 0.925 | locus YLR039C, strain RIC1, hits give low values 1.01 | locus YLR058C, strain SHM2, hits give low values 0.99 | locus YLR102C, strain apc9, hits give low values 0.975 | locus YLR113W, strain HOG1, hits give low values 0.981 | locus YLR221C, strain rsa3, hits give low values 0.947 | locus YLR258W, strain gsy2, hits give low values 0.934 | locus YLR262C, strain YPT6 (second series), hits give low values 0.902 | locus YLR262C, strain YPT6, hits give low values 1.06 | locus YLR268W, strain sec22, hits give low values 0.965 | locus YLR330W, strain CHS5, hits give low values 0.925 | locus YLR342W, strain FKS1 (second series), hits give low values 0.975 | locus YLR342W, strain FKS1, hits give low values 0.94 | locus YLR357W, strain rsc2, hits give low values 0.88 | locus YLR370C, strain arc18, hits give low values 0.941 | locus YLR371W, strain rom2, hits give low values 0.965 | locus YLR384C, strain iki3, hits give low values 0.944 | locus YLR418C, strain cdc73, hits give low values 0.943 | locus YML016C, strain PPZ1, hits give low values 0.991 | locus YML032C, strain rad52, hits give low values 0.997 | locus YML120C, strain ndi1, hits give low values 0.946 | locus YML124C, strain tub3, hits give low values 1.01 | locus YMR058W, strain fet3, hits give low values 0.928 | locus YMR078C, strain ctf18, hits give low values 0.982 | locus YMR125W, strain sto1, hits give low values 0.927 | locus YMR129W, hits give low values 0.949 | locus YMR205C, strain PFK2, hits give low values 0.898 | locus YMR223W, strain ubp8, hits give low values 1.02 | locus YMR231W, strain pep5, hits give low values 0.974 | locus YMR307W, strain GAS1, hits give low values 1.06 | locus YNL067W, strain RPL9B, hits give low values 0.99 | locus YNL183C, strain NPR1, hits give low values 0.885 | locus YNL209W, strain ssb2, hits give low values 0.956 | locus YNL233W, strain BNI4, hits give low values 0.914 | locus YNL248C, strain rpa49, hits give low values 0.95 | locus YNL250W, strain rad50, hits give low values 0.957 | locus YNL271C, strain bni1, hits give low values 1.02 | locus YNL298W, strain CLA4, hits give low values 0.995 | locus YNL307C, strain MCK1, hits give low values 0.987 | locus YNL322C, strain KRE1 (second series), hits give low values 0.948 | locus YNL322C, strain KRE1, hits give low values 1 | locus YNR049C, strain mso1, hits give low values 0.937 | locus YNR052C, strain pop2, hits give low values 1.02 | locus YOL012C, strain htz1 1.07 | locus YOL147C, strain pex11, hits give low values 0.997 | locus YOR001W, strain rrp6, hits give low values 0.95 | locus YOR061W, strain CKA2, hits give low values 1.01 | locus YOR069W, strain VPS5, hits give low values 0.99 | locus YOR070C, strain gyp1, hits give low values 0.941 | locus YOR080W, strain dia2, hits give low values 0.961 | locus YOR083W, strain WHI5, hits give low values 0.954 | locus YOR106W, strain vam3, hits give low values 0.905 | locus YOR136W, strain idh2, hits give low values 0.988 | locus YOR144C, strain elg1, hits give low values 0.997 | locus YOR184W, strain ser1, hits give low values 0.979 | locus YOR231W, strain MKK1, hits give low values 0.952 | locus YOR265W, strain rbl2, hits give low values 0.949 | locus YOR316C, strain cot1, hits give low values 0.996 | locus YPL051W, strain arl3, hits give low values 0.945 | locus YPL055C, strain LGE1, hits give low values 0.934 | locus YPL078C, strain atp4, hits give low values 0.922 | locus YPL106C, strain sse1, hits give low values 0.873 | locus YPL240C, strain hsp82, hits give low values 0.972 | locus YPL241C, strain CIN2, hits give low values 0.997 | locus YPL256C, strain CLN2, hits give low values 0.962 | locus YPR119W, strain clb2, hits give low values 1 | locus YPR141C, strain kar3, hits give low values 1.02 | locus YPR163C, strain tif3, hits give low values 1 | locus YPR167C, strain met16, hits give low values 1.02 | strain wtn01, hits give low values 0.944
